What was measured:
Test in all cases: phenotypically active (imaging signature differs from DMSO and reproducible) at any of 0.3-9 uM (binary (1 = active, 0 = inactive)); higher = active
Conditions in all cases: treatment time: 24 h
A549-ACTB-RAB5A = system: A549-ACTB-RAB5A
Procedure, shortened: (§1)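 Fifteen reporter lines derived from A549, HepG2 and WPMY1 cells by gene editing, carrying BFP for segmentation plus GFP and RFP/FusionRed markers, were exposed to 0.3, 1, 3 or 9 µM for 24 h in four wells each and imaged live. Live-cell features from each well were normalised to solvent control wells. A well set counted as deviating when ≥3 of 4 wells lay beyond the 95th percentile of control Euclidean distances, and as reproducible when the median replicate Pearson correlation exceeded the 95th percentile of non-replicates. Phenotypic activity was assigned only when both criteria were met.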

A549-CANX-COX4 = system: A549-CANX-COX4
Procedure, shortened: as §1

A549-GM130-SQSTM1 = system: A549-GM130-SQSTM1
Procedure, shortened: as §1

A549-TP53BP1-CLTA = system: A549-TP53BP1-CLTA
Procedure, shortened: as §1

A549-TUBA1B-RELA = system: A549-TUBA1B-RELA
Procedure, shortened: as §1

HepG2-ACTB-RAB5A = system: HepG2-ACTB-RAB5A
Procedure, shortened: as §1

HepG2-CANX-COX4 = system: HepG2-CANX-COX4
Procedure, shortened: as §1

HepG2-GM130-SQSTM1 = system: HepG2-GM130-SQSTM1
Procedure, shortened: as §1

HepG2-TP53BP1-CLTA = system: HepG2-TP53BP1-CLTA
Procedure, shortened: as §1

HepG2-TUBA1B-RELA = system: HepG2-TUBA1B-RELA
Procedure, shortened: as §1

WPMY1-ACTB-RAB5A = system: WPMY1-ACTB-RAB5A
Procedure, shortened: as §1

WPMY1-CANX-COX4 = system: WPMY1-CANX-COX4
Procedure, shortened: as §1

WPMY1-GM130-SQSTM1 = system: WPMY1-GM130-SQSTM1
Procedure, shortened: as §1

WPMY1-TP53BP1-CLTA = system: WPMY1-TP53BP1-CLTA
Procedure, shortened: as §1

WPMY1-TUBA1B-RELA = system: WPMY1-TUBA1B-RELA
Procedure, shortened: as §1

Measured: phenotypically active

C[C@]12CC[C@@H]3c4ccc(OS(=O)(=O)O)cc4CC[C@H]3[C@@H]1CCC2=O [estrone sulfuric acid]
inactive: A549-ACTB-RAB5A 0 | A549-CANX-COX4 0 | A549-GM130-SQSTM1 0 | A549-TP53BP1-CLTA 0 | A549-TUBA1B-RELA 0 | HepG2-ACTB-RAB5A 0 | HepG2-CANX-COX4 0 | HepG2-GM130-SQSTM1 0 | HepG2-TP53BP1-CLTA 0 | HepG2-TUBA1B-RELA 0 | WPMY1-ACTB-RAB5A 0 | WPMY1-CANX-COX4 0 | WPMY1-GM130-SQSTM1 0 | WPMY1-TP53BP1-CLTA 0 | WPMY1-TUBA1B-RELA 0

Cn1nnc2c(C(N)=O)ncn2c1=O [temozolomide]
inactive: A549-ACTB-RAB5A 0 | A549-CANX-COX4 0 | A549-GM130-SQSTM1 0 | A549-TP53BP1-CLTA 0 | A549-TUBA1B-RELA 0 | HepG2-ACTB-RAB5A 0 | HepG2-CANX-COX4 0 | HepG2-GM130-SQSTM1 0 | HepG2-TP53BP1-CLTA 0 | HepG2-TUBA1B-RELA 0 | WPMY1-ACTB-RAB5A 0 | WPMY1-CANX-COX4 0 | WPMY1-GM130-SQSTM1 0 | WPMY1-TP53BP1-CLTA 0 | WPMY1-TUBA1B-RELA 0

CC(C)NCC(O)c1ccc(NS(C)(=O)=O)cc1 (stereo not given) [sotalol]
inactive: A549-ACTB-RAB5A 0 | A549-CANX-COX4 0 | A549-GM130-SQSTM1 0 | A549-TP53BP1-CLTA 0 | A549-TUBA1B-RELA 0 | HepG2-ACTB-RAB5A 0 | HepG2-CANX-COX4 0 | HepG2-GM130-SQSTM1 0 | HepG2-TP53BP1-CLTA 0 | HepG2-TUBA1B-RELA 0 | WPMY1-ACTB-RAB5A 0 | WPMY1-CANX-COX4 0 | WPMY1-GM130-SQSTM1 0 | WPMY1-TP53BP1-CLTA 0 | WPMY1-TUBA1B-RELA 0

CCOc1cc([C@@H](CS(C)(=O)=O)N2C(=O)c3cccc(NC(C)=O)c3C2=O)ccc1OC [apremilast]
inactive: A549-ACTB-RAB5A 0 | A549-CANX-COX4 0 | A549-GM130-SQSTM1 0 | A549-TP53BP1-CLTA 0 | A549-TUBA1B-RELA 0 | HepG2-ACTB-RAB5A 0 | HepG2-CANX-COX4 0 | HepG2-GM130-SQSTM1 0 | HepG2-TP53BP1-CLTA 0 | HepG2-TUBA1B-RELA 0 | WPMY1-ACTB-RAB5A 0 | WPMY1-CANX-COX4 0 | WPMY1-GM130-SQSTM1 0 | WPMY1-TP53BP1-CLTA 0 | WPMY1-TUBA1B-RELA 0

O=C(Nc1cccnc1)c1cc(-c2ccnc(F)c2)ccc1OCc1ccccc1
inactive: A549-ACTB-RAB5A 0 | A549-CANX-COX4 0 | A549-GM130-SQSTM1 0 | A549-TP53BP1-CLTA 0 | A549-TUBA1B-RELA 0 | HepG2-ACTB-RAB5A 0 | HepG2-CANX-COX4 0 | HepG2-GM130-SQSTM1 0 | HepG2-TP53BP1-CLTA 0 | HepG2-TUBA1B-RELA 0 | WPMY1-ACTB-RAB5A 0 | WPMY1-CANX-COX4 0 | WPMY1-GM130-SQSTM1 0 | WPMY1-TP53BP1-CLTA 0 | WPMY1-TUBA1B-RELA 0

Cc1ccc(Nc2nnc(-c3ccc([N+](=O)[O-])cc3)o2)cc1Cl
inactive: A549-ACTB-RAB5A 0 | A549-CANX-COX4 0 | A549-GM130-SQSTM1 0 | A549-TP53BP1-CLTA 0 | A549-TUBA1B-RELA 0 | HepG2-ACTB-RAB5A 0 | HepG2-CANX-COX4 0 | HepG2-GM130-SQSTM1 0 | HepG2-TP53BP1-CLTA 0 | HepG2-TUBA1B-RELA 0 | WPMY1-ACTB-RAB5A 0 | WPMY1-CANX-COX4 0 | WPMY1-GM130-SQSTM1 0 | WPMY1-TP53BP1-CLTA 0 | WPMY1-TUBA1B-RELA 0

CCCCN1CCCCC1C(=O)Nc1c(C)cccc1C (stereo not given) [bupivacaine]
inactive: A549-ACTB-RAB5A 0 | A549-CANX-COX4 0 | A549-GM130-SQSTM1 0 | A549-TP53BP1-CLTA 0 | A549-TUBA1B-RELA 0 | HepG2-ACTB-RAB5A 0 | HepG2-CANX-COX4 0 | HepG2-GM130-SQSTM1 0 | HepG2-TP53BP1-CLTA 0 | HepG2-TUBA1B-RELA 0 | WPMY1-ACTB-RAB5A 0 | WPMY1-CANX-COX4 0 | WPMY1-GM130-SQSTM1 0 | WPMY1-TP53BP1-CLTA 0 | WPMY1-TUBA1B-RELA 0

c1ccc(CC2=NCCN2)cc1 [tolazoline]
inactive: A549-ACTB-RAB5A 0 | A549-CANX-COX4 0 | A549-GM130-SQSTM1 0 | A549-TP53BP1-CLTA 0 | A549-TUBA1B-RELA 0 | HepG2-ACTB-RAB5A 0 | HepG2-CANX-COX4 0 | HepG2-GM130-SQSTM1 0 | HepG2-TP53BP1-CLTA 0 | HepG2-TUBA1B-RELA 0 | WPMY1-ACTB-RAB5A 0 | WPMY1-CANX-COX4 0 | WPMY1-GM130-SQSTM1 0 | WPMY1-TP53BP1-CLTA 0 | WPMY1-TUBA1B-RELA 0

CC(=O)N[C@@H](CC(=O)O)C(=O)N[C@@H](CCC(=O)O)C(=O)O [Spaglumic acid]
inactive: A549-ACTB-RAB5A 0 | A549-CANX-COX4 0 | A549-GM130-SQSTM1 0 | A549-TP53BP1-CLTA 0 | A549-TUBA1B-RELA 0 | HepG2-ACTB-RAB5A 0 | HepG2-CANX-COX4 0 | HepG2-GM130-SQSTM1 0 | HepG2-TP53BP1-CLTA 0 | HepG2-TUBA1B-RELA 0 | WPMY1-ACTB-RAB5A 0 | WPMY1-CANX-COX4 0 | WPMY1-GM130-SQSTM1 0 | WPMY1-TP53BP1-CLTA 0 | WPMY1-TUBA1B-RELA 0

NS(=O)(=O)c1cc2c(cc1Cl)NC(C(Cl)Cl)NS2(=O)=O (stereo not given) [trichlormethiazide]
inactive: A549-ACTB-RAB5A 0 | A549-CANX-COX4 0 | A549-GM130-SQSTM1 0 | A549-TP53BP1-CLTA 0 | A549-TUBA1B-RELA 0 | HepG2-ACTB-RAB5A 0 | HepG2-CANX-COX4 0 | HepG2-GM130-SQSTM1 0 | HepG2-TP53BP1-CLTA 0 | HepG2-TUBA1B-RELA 0 | WPMY1-ACTB-RAB5A 0 | WPMY1-CANX-COX4 0 | WPMY1-GM130-SQSTM1 0 | WPMY1-TP53BP1-CLTA 0 | WPMY1-TUBA1B-RELA 0

COc1c(O[C@@H]2O[C@H](CO)[C@@H](O)[C@H](O)[C@H]2O)cc2c(c1OC)-c1ccc(SC)c(=O)cc1[C@@H](NC(C)=O)CC2 [Thiocolchicoside]
inactive: A549-ACTB-RAB5A 0 | A549-CANX-COX4 0 | A549-GM130-SQSTM1 0 | A549-TP53BP1-CLTA 0 | A549-TUBA1B-RELA 0 | HepG2-ACTB-RAB5A 0 | HepG2-CANX-COX4 0 | HepG2-GM130-SQSTM1 0 | HepG2-TP53BP1-CLTA 0 | HepG2-TUBA1B-RELA 0 | WPMY1-ACTB-RAB5A 0 | WPMY1-CANX-COX4 0 | WPMY1-GM130-SQSTM1 0 | WPMY1-TP53BP1-CLTA 0 | WPMY1-TUBA1B-RELA 0

NC(=O)c1cccnc1 [Nicotinamide]
inactive: A549-ACTB-RAB5A 0 | A549-CANX-COX4 0 | A549-GM130-SQSTM1 0 | A549-TP53BP1-CLTA 0 | A549-TUBA1B-RELA 0 | HepG2-ACTB-RAB5A 0 | HepG2-CANX-COX4 0 | HepG2-GM130-SQSTM1 0 | HepG2-TP53BP1-CLTA 0 | HepG2-TUBA1B-RELA 0 | WPMY1-ACTB-RAB5A 0 | WPMY1-CANX-COX4 0 | WPMY1-GM130-SQSTM1 0 | WPMY1-TP53BP1-CLTA 0 | WPMY1-TUBA1B-RELA 0
